Compounds with a hit are over-represented: about 10% of the library has one in this group of screens.
KB-V1 MDR tox – kills drug-selected multidrug resistant KB-V1 cells; KB-V1 MDR cells viability, CellTiter-Glo, 72 h; Potency, µM (top dose mostly 46.1 µM), most hits filed as cytotoxic; actives 3.4% (n = 400,000); AID 1347076; also: % is scaled to controls: 0 for no effect and ±100 for the full control effect; nearly all actives have a fitted effect of over 60% in size
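Following 72 h at 37 degrees C with compound, KB-V1 cell viability was read by CellTiter-Glo luminescence, medium being phenol-red-free DMEM plus 10% FBS; concentration-response parameters came from normalized, curve-fitted qHTS data.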
Gal4-VP16 FLuc – Gal4-VP16 reporter inhibition counter-screen. Drosophila S2 Gal4-VP16 UAS-luciferase, luminescence, 20 h. Potency, µM (highest dose often 53.6 µM), without a hit: top-dose activity, negative = inhibition, usual class: inhibitors. actives 3.5% (n = 310,000);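 also: Gal4-VP16 expression switched on by copper sulfate through the metallothionein promoter; % is scaled to controls: 0 for no effect and ±100 for the full control effect; nearly all actives have a fitted effect of over 50% in size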
MCF10A rereplic – induces DNA re-replication in MCF 10a normal breast cells; MCF 10A DNA re-replication, Hoechst nuclear intensity, 48 h; Potency, µM (highest dose often 46.1 µM), inactives show at the top dose activity, positive = re-replication, most hits filed as activators; actives 2.9% (n = 350,000); also: % of control where 0% means no effect; nearly all actives have a fitted effect of over 50% in size
RORg inh – blocks mouse ROR gamma transcriptional activity. P51450. Potency, µM (series often up to 53.6 µM), for inactives: at the highest dose activity change, negative = inhibition, usual class: inhibitors. actives 5.4% (n = 310,000). Drosophila S2 Gal4-RORgamma UAS-luciferase reporter, 20 h; also: % is scaled to controls: 0 for no effect and ±100 for the full control effect; nearly all actives have a fitted effect of over 60% in size
Target sequence (P51450 whole entry, looked up, the tested form may be a part): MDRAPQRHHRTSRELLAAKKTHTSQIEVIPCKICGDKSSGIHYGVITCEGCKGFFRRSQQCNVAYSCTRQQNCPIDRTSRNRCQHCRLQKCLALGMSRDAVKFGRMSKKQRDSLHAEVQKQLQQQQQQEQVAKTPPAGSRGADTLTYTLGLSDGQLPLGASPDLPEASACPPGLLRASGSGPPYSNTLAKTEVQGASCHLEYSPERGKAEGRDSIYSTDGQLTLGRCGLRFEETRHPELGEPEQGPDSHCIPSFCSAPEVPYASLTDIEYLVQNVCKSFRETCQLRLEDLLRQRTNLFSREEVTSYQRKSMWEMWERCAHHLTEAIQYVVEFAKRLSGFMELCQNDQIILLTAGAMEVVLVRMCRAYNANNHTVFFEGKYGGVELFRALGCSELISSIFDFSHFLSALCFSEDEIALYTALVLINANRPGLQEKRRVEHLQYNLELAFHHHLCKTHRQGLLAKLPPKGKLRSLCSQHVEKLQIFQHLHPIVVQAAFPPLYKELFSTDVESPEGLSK
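Using a luciferase readout, inhibitors were identified by reduced reporter activity in Drosophila cells coexpressing a copper-inducible Gal4–ROR gamma fusion and UAS-driven Photinus luciferase, incubated 20 hr after 700 uM copper sulfate.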
SW480 rereplic – DNA re-replication induction in SW480 cells. SW480 DNA re-replication, Hoechst DNA content imaging, 48 h. Potency, µM (series often up to 46.1 µM), for the others: top-dose re-replication activation, actives largely listed as activators. actives 1.8% (n = 340,000). AID 624297; also: % of control where 0% means no effect; nearly all actives have a fitted effect of over 55% in size
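Per well, 250 cells were exposed to pinned compound for 48 hr. Nuclear DNA was visualised with Hoechst (40 min, 37 C) and total object intensity recorded by fluorescence scanning.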
KB-3-1 tox – KB-3-1 parental cell cytotoxicity. KB-3-1 viability, CellTiter-Glo ATP luminescence, 72 h. Potency, µM (titrated, usually from 46.1 µM), actives largely listed as cytotoxic. actives 1.4% (n = 400,000); also: % is scaled to controls: 0 for no effect and ±100 for the full control effect; nearly all actives have a fitted effect of over 60% in size
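Multi-concentration cytotoxicity screen in KB-3-1 cells grown in DMEM lacking phenol red with 10% FBS. After 72 h at 37 °C with compound, ATP-dependent luminescence was recorded.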
Numbers without * were called inactive; i = inactive; ? = inconclusive; nt = not tested or not shown; ! = not confirmed by another sample; [ ] = remark or other dose. Calls follow the shape of the dose curve; as a rule, active = well fitted curve in the direction sought with a large enough effect; inconclusive = small, poorly fitted or top-dose-only effect, or another doubt; inactive = no such curve, though single readings can be large; an effect the other way counts as inactive or inconclusive. Potency is read from the fitted curve at half-maximal effect.

SMILES	KB-V1 MDR tox	Gal4-VP16 FLuc	MCF10A rereplic	RORg inh	SW480 rereplic	KB-3-1 tox
Cc1ccccc1NC(=O)c1sc2nc(N3CCOCC3)c3c(c2c1N)CC(C)(C)OC3	i	nt	nt	nt	nt	i
COCCn1c(Cc2ccccc2)nnc1SCC(=O)N1CCCC1=O	?	nt	25%	nt	-3%	i
COc1ccc(C(=O)Nc2cc(C)nn2-c2nc3ccccc3[nH]2)c(OC)c1	i	4µM*	?	2.2µM*	-44%	i
CCOc1cc(-c2noc(N)c2C#N)cc(OCC)c1OCC	i	?	1%	11µM*	-2%	i
O=C(N/N=C/c1ccc(O)cc1)c1cncc(Br)c1	?	-3%	-1%	-16%	-2%	i
N=c1oc2cc(O)ccc2cc1C(=O)Nc1ccc(Br)cc1	18µM*	1.8µM*	5.2µM*	1.8µM*	1.6µM*	23µM*
O=C(Nc1nccs1)c1ccc(Cl)s1	i	-93%	0%	10µM*	9%	i
COc1ccc(CNS(=O)(=O)c2ccc3c(c2)CCN3C(=O)C2CC2)cc1	?	16µM*	-10%	-8%	-8%	i
Cc1ccc(NC(=S)NC(=O)c2cncc(Br)c2)cc1Cl	i	nt	?	nt	16%	i
COc1cc(CNc2ccc(C)c(C)c2)cc(OC)c1OC	?	1%	16µM*	-8%	8.2µM*	i
O=C1OCCN1C(=O)[C@H]1[C@H](c2ccccc2)C(c2ccccc2)=NN1c1ccc(Br)cc1	i	-8%	?	15%	18µM*	i
CC(=O)c1cccc(N2C(=O)CN(S(C)(=O)=O)CC2(C)C(=O)NC2CCCC2)c1 (stereo not drawn)	?	nt	nt	nt	nt	i
Cc1ccc(S(=O)(=O)N[C@H]2COC(=O)[C@H](C)COC(=O)C/C=C\[C@H]2C)cc1	nt	1%[10 µM]	nt	11%[10 µM]	nt	nt
Cc1cc2n(n1)CCC(=O)N2Cc1ccc(C(=O)Nc2cccc(C(F)(F)F)c2)cc1	i	nt	nt	nt	nt	i
O=C(c1ccccc1)c1cc(Cl)ccc1N1C(=O)C=CC1=O	i	16µM*	?	?	18µM*	i
Cc1ccc2c(c1)C1(C=CC(=O)C=C1)CC(=O)N2C	nt	4%	nt	-13%	nt	nt
CCN1CCN(C2=C(NS(=O)(=O)c3ccc(NC(C)=O)cc3)C(=O)c3ccccc3C2=O)CC1	i	?	?	?	-1%	?
Cc1cccc(C2NC(=O)c3c(sc(C)c3C)N2)c1O (stereo not drawn)	i	-12%	5%	-1%	2%	i
C#CCSc1cc(C(F)(F)F)nc(-c2ccccn2)n1	i	-6%	7%	10µM*	-134%	i
CN(C)CCNC(=O)CN1C(=O)COc2ccc(S(=O)(=O)N3CCCC3)cc21	i	nt	nt	nt	nt	i
CC1CCN(S(=O)(=O)c2ccc3c(c2)C(=NO)c2cc(S(=O)(=O)N4CCC(C)CC4)ccc2-3)CC1	i	0.79µM*	0.52µM*	1.8µM*	?	?
COc1cccc(-c2nc(CS(=O)(=O)CC(=O)Nc3c(C)cc(C)cc3C)c(C)o2)c1	i	nt	nt	nt	nt	i
O=C(Nc1cccc(Cl)c1)C1CCN(S(=O)(=O)Cc2ccccc2)CC1	i	nt	nt	nt	nt	i
COc1ccc(O)c(/C=N/NC(=O)CCC(=O)Nc2ccc(F)cc2)c1	i	-16%	24%	11µM*	-3%	i
O=C(N/N=C/c1ccccc1)c1c(O)c2ccccc2[nH]c1=O	?	-10%	10%	?	-5%	23µM*
Cc1ccn2c(NCc3ccccc3)c(-c3cccc(SC4CCCCC4)c3)nc2c1	21µM*!	nt	21µM*	nt	-10%	?
O=S1(=O)CC(O)C(O)CS1 (stereo not drawn)	i	nt	nt	nt	nt	i
c1nc(NCCCN2CCCCC2)c2cc(-c3ccc4c(c3)OCO4)ccc2n1	i	nt	nt	nt	nt	?
CN(C)CCNC(=O)c1ccc2nc([C@@H]3O[C@H](CO)[C@H](O)[C@H](O)[C@H]3O)[nH]c2c1	i	nt	nt	nt	nt	i
CCOC(=O)c1nc(NNC(=O)c2ccc([N+](=O)[O-])cc2)sc1C	?	6.3µM*	25%	?	3.7µM*	18µM*
